The supplement of paper PMC11417369
± gives the standard deviation of the averaged measurements. Whole data set: some 25,000 sequences, median “ln(normalized median fluorescence intensity)” near 7.9, cut for the highest 2% near 11. The entries come from a sample that favours the highest values as a whole.

system: PfAP2-I AP2 domain 3 (GST-tagged); assay: gcPBM binding intensity (ln(normalized median fluorescence intensity)); higher = stronger DNA binding
Outline: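 An Agilent 4 × 180k array of primer-extended double-stranded 36-bp intergenic genomic probes, with negative controls, was incubated for 1 h with GST-tagged P. falciparum DNA-binding domains expressed in E. coli. Alexa488 anti-GST antibody detected bound protein, scanned at 488 nm. Binding intensity is the highest Masliner-normalised natural-log median intensity across replicate spots of either probe orientation.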

| Sequence | gcPBM binding intensity (ln) |
| --- | --- |
| TATGTATATATTTACGCATGCTACTCTATTTTGAGA [TGCATGCA_site990] | 7.64 ± 0.48 |
| ACAAATTGTTAAAGGTGTACAATACATATATAAGAA [XGTACX_site4906] | 8.46 ± 0.56 |
| GTACACCTATAATATACACACAACAAATATGCACAT [CACACA_site6603] | 9.64 ± 0.39 |
| ATACAGTTGCATATGGTGCACGAATAATACACCTAT | 11 ± 0.25 |
| TAAAAAATAAAATACACACACATATATATATATATA [CACACA_site1323] | 9.33 ± 0.2 |
| CATTTGCACCCGCACACACACATAAAAAGAAAAATA [CACACA_site4350] | 10.7 ± 0.8 |
| AATATATTTTTATATTGTACAAAAGAAAAAAAATAT [XGTACX_site1689] | 8.05 ± 0.48 |
| TTATATATTTTTACCATACACACATATAATAAATAT [CACACA_site3721] | 8.04 ± 0.63 |
| AAAAAAAAAAAACACACACACACACCGATACATACA [CACACA_site8849] | 7.92 ± 0.45 |
| TTAAAAAAGTAATTAACACACAATAATGTAATGCAT [CACACA_site4176] | 8.18 ± 0.55 |
| AATTTATTTTTAAAAAGTACATACTTAAGAAAACGA [XGTACX_site3660] | 8.12 ± 0.29 |
| CCATTTGATAATAATGCACACCACATATATTTATAT [CACACA_site9002] | 11 ± 0.4 |
| TATATTCTTTATAGGTGTACTTAATAAATAAAAAAT [XGTACX_site5378] | 8.11 ± 0.23 |
| TAAATTAAAAAACATAAACTATTGGAAACGCATTGA [CACACA_negctrl_site935] | 7.57 ± 0.64 |
| AAGAAATTTATTTATTGTACAATATATAATTTGTTT [XGTACX_site2478] | 7.59 ± 0.38 |
| AATGTACGTTTTATAACACACACACTAATAAAAAAA [CACACA_site9286] | 8.23 ± 0.36 |
| TATGTTGTTTATTTAGTGCATATTTAAATATTATAA [GTGCAC_site9601] | 10.16 ± 0.078 |
| AAAAATGTATGTATGGTGCAGTATTCATATCATTTT [GTGCAC_site9458] | 10.93 ± 0.057 |
| TATATTTATGTATATGTGCACATAAATTTAAGAATG [GTGCAC_site9512] | 9.68 ± 0.19 |
| TGTATGTATAATTGAGTGCACAGAAAAAAAAAAGAA | 11 ± 0.13 |
| TTTTAAGGTGTGAAGGTGCAAAAAGGTAAATAGGAA | 11.2 ± 0.56 |
| AAGGTAGAAATATGTTGTACGGTTTGGAGGAAGCAA [XGTACX_site1105] | 8.12 ± 0.49 |

| Sequence | gcPBM binding intensity (ln) |
| --- | --- |
| TATTTTTCCATAAAAATTTATATAGAAACAAATAAT [GTGCAC_negctrl_site103] | 7.75 ± 0.46 |
| TAAGTTATATGTATATGTACTTATATATATATATAT [XGTACX_site5402] | 9.16 ± 0.76 |
| TTTTCATTTGTGACAGTGCAAAATGTTATATTAAAA [GTGCAC_site9647] | 9.99 ± 0.3 |
| AACGGGTAATGCACAAAAAAAAAAAAATAAAATAAA [TGCATGCA_negctrl_site474] | 11.4 ± 1 |
| AATAAATTCATGATAGTGCAAAAATTATTTTTGTTA | 9.49 ± 0.028 |
| TTTTTTTTTTTTGTAGTGCAAATTAAAAATATATGT | 10.6 ± 0.53 |
| GACATATTCCCCCCCACACACACACCCACATACATA [CACACA_site2302] | 10.8 ± 0.26 |
| ATTATTTGATTAAAGGTGCAAGGATAATAATAAAAC | 9.47 ± 0.17 |
| ATTTCTTTTTTATTGAGTACATATGACCATGTTCAA [XGTACX_site5365] | 8.14 ± 0.38 |
| ATCATCTTTATTCAAGTGCACTGAAAATTTTTTATA [GTGCAC_site9801] | 11.1 ± 0.32 |
| AACATATTGGATTTAGTGCACATATATATCATAATA | 11.5 ± 0.29 |
| ATTATATACAAATAAAGTACATAAACAAATTCAGAA [XGTACX_site1187] | 7.77 ± 0.47 |
| TATCTTCAAGTATGTACACACTATATATAATAAAAT [CACACA_site5368] | 8.11 ± 0.13 |
| TTATCGGTATAATATAGTACATATAGATATATAATA [XGTACX_site1440] | 7.7 ± 0.39 |
| ATTGTTCTATGATTTGTACACACTTTTTTTTAAAAT [CACACA_site2825] | 8.43 ± 0.46 |
| GGGAAAATAAATAAAGTGCAGATATTAAAAGTTGTA | 8.85 ± 0.31 |
| CACATATATATGTGTGCATGTTGTATTATATATTTA [TGCATGCA_site632] | 8.69 ± 0.46 |
| AATATATATAAAAAAGTGCATTAGGATAACCATATA [GTGCAC_site9590] | 11.2 ± 0.57 |
| GAGATTTATTTATGTGCACACTAGAACAATTGGATC [CACACA_site2090] | 9.99 ± 0.42 |
| TCAATTTGGAACGGTATGCACTAATTTTATATTTTT | 9.02 ± 0.19 |
| ATTATATTTATGTTGGTGCATTATACATGAAATTTA | 11.5 ± 0.43 |
| ATCAAAAATATAAAAAATATAAACAATTTATTATCA [CACACA_negctrl_site768] | 7.32 ± 0.47 |

| Sequence | gcPBM binding intensity (ln) |
| --- | --- |
| TATATGTGATAACACGCACACAAATGTATATAATTT [CACACA_site2593] | 8.1 ± 0.28 |
| TTCCTTTGTTGTCGTTGTACTTATATGGTTATAATT [XGTACX_site3082] | 8.29 ± 0.64 |
| AAGAAAGACATTACGTGTACCAAACAACCTACCAAC [XGTACX_site4219] | 8.22 ± 0.25 |
| TAAAAAATTAATAAAGTGCATAAATATTACAATATT | 10.3 ± 0.4 |
| AATTAATGGCTAAAGGTGCACAATATATATATTACA | 11.3 ± 0.19 |
| ACCTTATTTAGTTATAGTACACAAAGTATTAAACAT [XGTACX_site8418] | 8.46 ± 0.46 |
| GGTATATTAAAATAGGTGCATAAAACTAAGAGAAAA [GTGCAC_site9781] | 11.3 ± 0.54 |
| GACAATTATATGTAGGTGCATATACAAATTTTTTAA | 10.4 ± 0.57 |
| ACTCAAACCTTTAGAGTGCAAAAAAAAAAAAAAAAA [GTGCAC_site9952] | 10 ± 0.21 |
| TTATGGTGCAACATTATGCACACCGTTAAATAACTA [CACACA_site3846] | 11.1 ± 0.52 |
| ATATATTATATTTAAGTGCATTAATTAAAATGCTTA [GTGCAC_site9403] | 11.1 ± 0.73 |
| AATCATTTATTGATGGTGCAATATACCATCTAATGA [GTGCAC_site9440] | 11.4 ± 0.76 |
| GGTCTTCTTAATATACTGCACTGTATACGTATATAA | 11 ± 0.61 |
| ACTATTAAGAATAAAGAAATATGTAATTGTATTTAA [CACACA_negctrl_site516] | 7.43 ± 0.59 |
| GTATATTTTATTTTATGTACATATTCATTTTTTATT [XGTACX_site561] | 8.3 ± 0.4 |
| TATATAGATATGATAGTGCATTTTTAGAAAACATAA [GTGCAC_site9962] | 9.44 ± 0.14 |
| TGTATTAAAAATTTGGTGCAACTTTTACATAATAAT | 9.49 ± 0.18 |
| TATACTGTCAATTCTACACACCATAGGGGGAGCATA [CACACA_site1875] | 9.22 |
| ATATATTTTAGGAGAGTGCATTTAATATTATTTAAT [GTGCAC_site9444] | 10.7 ± 0.62 |
| TTTTTTTTTTTTTTGGTGCGTTTATATATAAATATA | 10.4 ± 0.86 |
| TATATATATATGTGCACACATAAAGATATTATTTTT [CACACA_site3733] | 10.2 ± 0.042 |
| TTTTCTTGGTTCAGTGTGCACTTATATATATATATA | 10.3 ± 0.2 |
